Measured values as given in the supplement of paper PMC6555819.

Tested on: VDR:RXRa (NR concentration 270 nM, RXRa partner concentration 90 nM)
Assay: PBM binding z-score (relative to random genomic background probes); higher = stronger binding; sequences stand for … in GC…GCGATTGACAGCGTAGAATGAAGG
Protocol: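 Protein-binding microarray (Agilent 4x180K custom design, double-stranded 60-nt probes: 5' GC cap, 34-nt variable region, 24-nt constant primer region; full probe sequence given). Purified or IVT nuclear receptor:RXRα heterodimers (3:1 NR:RXRα, mostly 270:90 nM) or homodimers were incubated for 1 h in PBS with 2% milk and no ligand, then detected with Alexa488 antibodies. Fluorescence from o1-orientation probes (~5 replicates averaged) was converted to z-scores against 500 random hg19 background probes. Variable regions are seed direct-repeat (DR0–DR5) sites, all their single-nucleotide variants and half-site ablations.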

In order of rising PBM binding z-score:
1. CCGACTGGGGCAGAACGGTTACCATACCATCCGG  -0.643
2. TCGAGTAGGTTAGGGGCCTTCAGAATGGCGTCGA  -0.482
3. TCTTGTAGATCAAGCAGGCTAAGAAAGCCTGAGT  -0.214
4. ATCTCTAGGTAAAAATTCAGTGAATCCCGAGGAT  -0.13
5. CGAACTAGGTGAGAACAGGACAGTGAAGGATGAT  -0.123
6. TCTCGGAGGACACGAATGTCAGAGCTTTCCAGAG  -0.117
7. CCTACTGGGCCATTCAGAGGTGATTGATCATATG  -0.104
8. CCGACTGGGGCATAAGGTTCCCATAAGCCAGCCC  -0.0761
9. GCTTGTCGATCAAGGTTAAGAAAGACTAAGCTAA  -0.0633
10. CCAGACAGGTGAGAAGGTAACTGAGCCTCGATTA  -0.0476
11. TCTCGTAGATCAAGCAGGTTAAGAAAGCCTGAGT  -0.00505
12. TCGAGTAGGTTACCGATGGGGCATTCAGCTTTCT  0.0364
13. TCTTGTAGATCAGCAGATTAAGAAAGCTGGCCAA  0.172
14. ACTATTAGTTGACTTGGGGCAACCGATACGACGC  0.274
15. TCGTGTAGATCAACAGGAGGTTAAGAAAGATCGA  0.314
16. GGAACGAGGGCAAAATTGATAGCATCTGTCGACG  0.352
17. TAGCCTAGGTCAGATCGGGCCAGAATACGCTATA  0.522
18. ATCTCTAGGTAAGGCTCAGTTCAGTGAAGAACGC  0.553
19. ATCTCTACGTAAGACTCAGTTCAGTGAAGAACGC  0.645
20. GCTAGCAGGCCATTTGGGTCACTAAATGACGGGC  0.655
21. ATCTCTAGGTGAAGATAGTTCAGTGAATGCAAAT  0.849
22. TGAATGAGGTTAAAAATCAGGGAACGTGGCGTCG  0.855
23. AGAATGAGGTTACCAAACATCAGGGAAACGCTTG  1.04
24. TCATATAGGTAATACAGGTGAAAGGCGGCATCTA  1.17
25. CGAACGAGGGCATGAGTTGATCGCAAATGCCGAT  1.34
26. TCATATAGGTAAAAGGTGAATGTCGGTGTGGTAA  1.44
27. AGAATGAGGTTATACGTAGATCAGGGATGAAAGT  1.47
28. GCTGCTAGGTCAACTGATGGTCAGCAAAAGCTCG  1.69
29. TCTGCTAGGTCAACGATGGTAAGCTAATCTGCTA  1.82
30. ATCGAAAGGTCGAACGTGAGTATACCCACCCGAA  2.88
31. AGAACTAGGGCAATGAGTTGATAGCACGGGTGGC  3.17
32. CAAACTAAGTCACCGGAAGGTCAAAGTCCGCATG  3.59
33. CCTACTGAGCCAAAAAGGTCATTGATGCCGATAA  4.58
34. TATACAGGGTCATAGGCCAGAGTACGAATGTCGA  4.62
35. CCTACTGGGCCAAAGGTCATTCATTCCAATGCTC  4.67
36. AGAACGAGGGCAATGAGTTGATGGCACGGGTGGC  4.7
37. CAAACTAGGTCACGATAGGTCAAAGTCGAATGAC  5.51
38. TCTAGTTGGTCACGGAGGTCACCCACGACGGGTA  5.63
39. CGTCCAAGGTCATAGGAGGTCAGCGAAGACAGAT  6.6
40. ATATGTAGGTTAGCCGGGGTCATTCAGACTAGGC  6.67
